# Among all 310,000 compounds or so, about 14,000 (4.5%) showed an effect of 50% or more. Effects have a minus sign here. Many of the other results were omitted from the sample, so strong results are more common in it than they were.
# Biological target: human ether-à-go-go-related gene (hERG) potassium channel (human, UniProt Q12809)
# Experiment: primary screen, population patch clamp on CHO cells stably expressing hERG; higher = less effect of the substance
# 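Also: peak tail current of the secondary pulse compared with the same well before compound.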
# human ether-à-go-go-related gene (hERG) potassium channel, sequence (Q12809 whole entry, looked up): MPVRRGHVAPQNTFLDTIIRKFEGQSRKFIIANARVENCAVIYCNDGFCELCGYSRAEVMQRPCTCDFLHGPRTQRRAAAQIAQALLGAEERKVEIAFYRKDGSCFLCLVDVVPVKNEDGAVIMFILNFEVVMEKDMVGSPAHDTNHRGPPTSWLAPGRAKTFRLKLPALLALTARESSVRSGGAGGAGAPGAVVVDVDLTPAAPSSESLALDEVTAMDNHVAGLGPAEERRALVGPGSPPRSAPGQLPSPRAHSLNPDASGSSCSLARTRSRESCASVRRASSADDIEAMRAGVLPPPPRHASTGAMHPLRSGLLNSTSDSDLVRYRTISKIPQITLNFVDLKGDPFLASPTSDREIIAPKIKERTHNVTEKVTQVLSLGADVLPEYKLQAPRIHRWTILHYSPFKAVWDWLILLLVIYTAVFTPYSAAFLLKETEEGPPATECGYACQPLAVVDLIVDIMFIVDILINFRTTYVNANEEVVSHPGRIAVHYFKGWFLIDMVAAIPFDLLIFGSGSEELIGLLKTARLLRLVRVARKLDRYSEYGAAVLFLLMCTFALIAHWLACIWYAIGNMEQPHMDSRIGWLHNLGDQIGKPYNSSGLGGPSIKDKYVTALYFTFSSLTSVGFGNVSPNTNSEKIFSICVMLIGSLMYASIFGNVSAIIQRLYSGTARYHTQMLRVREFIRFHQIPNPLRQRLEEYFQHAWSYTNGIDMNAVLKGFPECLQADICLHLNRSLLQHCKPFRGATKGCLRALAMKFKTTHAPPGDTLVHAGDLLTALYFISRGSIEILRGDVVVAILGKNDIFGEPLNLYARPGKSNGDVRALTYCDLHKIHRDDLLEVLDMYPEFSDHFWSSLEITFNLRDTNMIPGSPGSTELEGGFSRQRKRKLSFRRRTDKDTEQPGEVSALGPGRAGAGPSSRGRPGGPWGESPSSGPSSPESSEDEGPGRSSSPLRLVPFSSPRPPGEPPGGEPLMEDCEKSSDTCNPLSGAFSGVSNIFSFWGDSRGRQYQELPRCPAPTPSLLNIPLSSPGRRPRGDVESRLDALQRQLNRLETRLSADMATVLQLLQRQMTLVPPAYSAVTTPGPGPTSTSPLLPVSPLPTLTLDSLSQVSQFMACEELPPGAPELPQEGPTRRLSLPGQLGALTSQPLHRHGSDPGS
row,Compound,"hERG current change (%, negative = inhibition) at 10uM [%]"
1,COC(=O)CN1C(=O)C2(OCCCO2)c2ccccc21,-7.31
2,Cc1ccc(Cl)cc1NC(=O)CN1CCN(S(=O)(=O)N2CCOCC2)CC1,-64.3
3,c1ccc(CN2CCC(Nc3nc(-c4cccnc4)nc4ccccc34)CC2)cc1,-80.5
4,CCOc1ccc(/C=N/NC(=O)CN2CCSCC2)cc1,1.7
5,CCOC(=O)C1CCCN(C(=O)c2ccc(C)c(S(=O)(=O)N3CCCCC3)c2)C1 (centres unmarked),-25.3
6,Cc1ccc(C2(CCN)CCOC(C(C)C)C2)cc1 (centres unmarked),17
7,COc1ccc(CN2CC(C(=O)NCCC(C)C)CC2=O)cc1 (centres unmarked),10.5
8,CCOC(=O)c1nn(-c2ccc(F)cc2)c(=O)cc1OCC(=O)N1CCN(c2ccccc2)CC1,-15.6
9,O=C1CC(N2CCN(c3nc4ccccc4s3)CC2)C(=O)N1c1ccc(F)cc1 (centres unmarked),-53.5
10,Cc1c(C(=O)NCCN2C(=O)S/C(=C\c3cccnc3)C2=O)cccc1[N+](=O)[O-],-45.1
11,CN(c1ccc(C(=O)NCc2ccco2)cc1)S(C)(=O)=O,5.87
12,O=[N+]([O-])c1ccc(N2CCN(CCOCCO)CC2)c([N+](=O)[O-])c1,-45.6
13,CCN1CCN(c2oc(-c3ccc([N+](=O)[O-])cc3)nc2C#N)CC1,-53.1
14,Cc1cccn2c(=O)nc(SCC(=O)N3CCCCC3)nc12,-18.6
15,COC(=O)CN1CCN(C(c2ccccc2)c2ccccc2)CC1,5
16,Cn1nc(C(=O)OCc2ccc(F)cc2)c2ccccc2c1=O,3.57
17,Nc1ccc(O)cc1C(=O)OCC(=O)c1ccc(C2CCCCC2)cc1,8.51
18,COc1ccccc1C(=O)COC(=O)CNC(=O)c1ccc(Br)o1,-50.7
19,CC(=O)OC1N=C(c2ccccc2Cl)c2cc(Br)ccc2NC1=O (centres unmarked),-40.3
20,CCCc1ccc(OCC(O)CN2CCCC2)cc1.Cl (centres unmarked),-27.8

row,Compound,"hERG current change (%, negative = inhibition) at 10uM [%]"
1,CCOc1ccc(OCCC(=O)OCC(=O)NCCc2ccc(S(N)(=O)=O)cc2)cc1,-4.49
2,Cc1cc(C)cc(NC(=O)CCn2ccnc2)c1,3.41
3,COc1cc(CNCCO)ccc1OCCc1ccccc1,6.61
4,CCCCCn1c(CN2CCCCC2C)nc2c1c(=O)n(C)c(=O)n2C (centres unmarked),-44.7
5,COc1ccc(C2CN(C)CC2C(=O)c2ccc(C)cc2)cc1Cl (centres unmarked),-63
6,CCc1ccc(-c2cc(C)no2)cc1S(=O)(=O)N1CCCN(Cc2ccc(F)cc2)C1,5.62
7,CC1CCC(C(C)C)C(OC(=O)Cn2c(-c3ccc(Cl)cc3)[n+](C)c3ccccc32)C1.[Cl-] (centres unmarked),-82.9
8,NC(=O)COC(=O)c1sc2ccccc2c1Cl,24.3
9,CCCN(CC(=O)Nc1ccccc1C)C(=O)C1CCN(c2ncnc3sc(C)c(C)c23)CC1,-76.2
10,CCN1CCN(Cc2nc3ccc([N+](=O)[O-])cc3c(=O)n2-c2ccccc2F)CC1,17.9
11,Cc1cc(C)c(S(=O)(=O)c2cc(F)ccc2C)c(=O)[nH]1,18.1
12,CN1CCN(CC(O)COc2ccccc2)CC1 (centres unmarked),-0.905
13,O=C(NCC1CCCO1)c1ccc(COc2ccccc2)cc1 (centres unmarked),-56.3
14,NC(=O)c1sc2cc(C(F)(F)F)cnc2c1-c1ccccc1,15.5
15,C/C(CC(=O)Nc1ccc2ccccc2c1)=N\NC(=O)c1ccc(O)c(O)c1,-6.73
16,COc1ccccc1NC(=O)N(CCN(C)C)Cc1cc2cc(C)ccc2[nH]c1=O,-50.2
17,CCOCCCNC(=O)C(NC(=O)c1cnccn1)c1ccc(C)cc1 (centres unmarked),30.4
18,O=S(=O)(/N=C(/Nc1ccc(F)cc1F)c1ccccc1)c1ccc(Br)cc1,12.3
19,Cc1cc(Cl)ccc1OCC(O)CN1C(C)CCCC1C.Cl (centres unmarked),-73.2
20,c1cncc(N=c2scc(-c3cccc4ccccc34)n2CCCn2ccnc2)c1,-56.5

row,Compound,"hERG current change (%, negative = inhibition) at 10uM [%]"
1,O=C(Oc1c(CN2CCOCC2)cc(Cl)c2cccnc12)c1cccs1,-21.9
2,O=C(c1ccccc1-c1nc(-c2ccc(Cl)cc2)no1)N1CCCC1,0.639
3,COC(=O)c1nn(-c2cccc(Cl)c2)ccc1=O,6.98
4,CCc1ccc(NC(=O)C/C(C)=N/NC(=O)COc2ccccc2C)cc1,-53.2
5,CC(C)COc1ccc(/C(=N/O)c2ccccc2)cc1,11
6,CSc1ccc(Cl)c(C(=O)Nc2ccc(N3CCOCC3)cc2)c1,-1.67
7,O=C(c1ccc2ccccc2c1)N1CCN(c2ccc([N+](=O)[O-])c(N3CCOCC3)c2)CC1,-18.8
8,Cc1cc(C)c2nc(C(F)(F)F)c(C#N)c(N)c2c1,17.4
9,Cc1ccc2c(c1)c1ncnc(N3CCN(c4ccccc4)CC3)c1n2C,-12.3
10,Cc1oc(-c2cccs2)nc1CN1CCC(c2ccccc2)CC1,-66.5
11,CC(=O)N1CCc2cc(S(=O)(=O)CCC(=O)N3CCN(c4ccccc4)CC3)ccc21,7.15
12,O=C(Nc1ccccc1-c1ccccc1)NC1CC2CCCC(C1)N2Cc1ccc(F)cc1 (centres unmarked),-66.4
13,CN1CCC(CO)(Cc2ccccc2)CC1,16.2
14,COCCn1c(SCC(=O)N2CCOCC2)nc2ccccc2c1=O,-22.3
15,Cc1ccc(S(=O)(=O)N2CCCN(C(C)c3nc4ccccc4c(=O)[nH]3)CC2)cc1 (centres unmarked),-25.6
16,Cl.c1ccc(CN2CCC3(CCCc4ccccc43)CC2)cc1,-69.6
17,CC(C)c1nnc(NC(=O)C2CCCN2S(=O)(=O)c2ccc(Cl)cc2)s1 (centres unmarked),7.71
18,CCn1cc(C(=O)NCCc2ccccc2)c(=O)c2cc(S(=O)(=O)N(C)C)ccc21,7.05
19,COc1ccc(-c2c(C)n([O-])c(C)c(-c3ccccc3)[n+]2=O)cc1OC,7.35

# From publication PMC4336329 (PLoS ONE, 2015)
